More than one record can exist for a structure, and the calls need not agree. Activity calls are given as the source filed them. The calls were made as follows: active = hit-call score of the fitted dose curve at least 0.9, where 1 is the maximum; inactive = score below 0.9.

From PubChem BioAssay (EPA / NIEHS) come the findings set out here.

Read-out in this assay: Interferon-gamma inducible Protein 10 (IP10), CXCL10 (gene 3627)
Description: BSK_hDFCGF_IP10: BioMAP Diversity Plus: hDFCGF Assay for Interferon-gamma inducible Protein 10 (IP10) Biomarker Activity (AID 2283053). The conditions noted are these: primary human foreskin fibroblasts; actives raise or lower the signal. As to the method: BSK_hDFCGF is a cell-based, multiplexed-readout assay that uses foreskin fibroblast, a human skin primary cell, with measurements taken at 24 hours after chemical dosing in a 96-well plate.BSK_hDFCGF_IP10 is an assay component measured in the BSK_hDFCGF assay. It measures IP-10 antibody related to regulation of gene expression using ELISA technology.Data from the assay component BSK_hDFCGF_IP10 was analyzed into 1 assay endpoint. This assay endpoint, BSK_hDFCGF_IP10, was analyzed with bidirectional fitting relative to DMSO as the negative control and baseline of activity. Using a type of binding reporter, gain or loss-of-signal activity can be used to understand changes in the signaling as they relate to the gene CXCL10. Furthermore, this assay endpoint can be referred to as a primary readout, because this assay has produced multiple assay endpoints where this one serves a signaling function. To generalize the intended target to other relatable targets, this assay endpoint is annotated to the cytokine intended target family, where the subfamily is chemotactic factor.
The levels of cell surface (or secreted, indicated by the prefix "s") biomarker endpoints were measured by ELISA. Overt cytotoxicity to cells in confluent adherent cultures (all systems other than the BT system) was assessed by measuring total protein levels using sulforhodamine B (SRB) staining in parallel cultures at the time of biomarker measurements, indicated as SRB endpoints. For proliferation assays for adherent cell types, individual cell types are cultured at sub-confluence and relative cell numbers quantified by SRB staining at time points optimized for each system (48 h: 3C and CASM3C systems; 72 h: BT and HDF3CGF systems; 96 h: SAg system). SRB was performed by staining cells with 0.1% SRB after fixation with 10% TCA and reading wells at 560 nm.Viability and proliferation of PBMC (T cells) was quantified by Alamar Blue reduction for the SAg and BT systems. For PBMC viability (referred to as PBMC Cytotoxicity within the assay endpoint names), cells were plated (75,000/well in a 96-well plate) and then chemical samples added for 1 h before addition of activators, SEB and TSST-1 (20 ng/mL final concentration each). Cells were incubated for 90 h. Then, Alamar Blue (20 uL/well) (Invitrogen, Cat DAL1100) was added for 6 h, and the plates were read with a fluorescence microplate reader at 546/580 nm (excitation/emission). For PBMC proliferation, cells were plated and activated as above but incubated for only 16 h prior to addition of Alamar Blue. Plates were read after 6 h.
The term AC50 denotes the concentration at which the activity in the assay is half-maximal. Take `C[C@H]1[C@H](c2ccc(Cl)cc2)SC(=O)N1C(=O)NC1CCCCC1`: the AC50 is 20 µM (active).

In the case of `N#Cc1c(Cl)c(Cl)c(Cl)c(C#N)c1Cl`, the AC50 was 0.148 µM (active).

Take `COP(=S)(OC)Oc1ccc(SC)c(C)c1`: the result was inactive.

With `CCN(CC)C(=O)SCc1ccc(Cl)cc1`, the result was inactive.

For `O=[N+]([O-])c1c(Cl)c(Cl)c(Cl)c(Cl)c1Cl`, the AC50 is 38 µM (active).

On to `CNC(=O)CSP(=S)(OC)OC`, for which the outcome was inactive.

With `O=S1OCC2C(CO1)C1(Cl)C(Cl)=C(Cl)C2(Cl)C1(Cl)Cl` (stereo not given), the AC50 is 29.5 µM (active).

For the compound `O=C(NC(=O)c1c(F)cccc1F)Nc1ccc(OC(F)(F)C(F)OC(F)(F)F)c(Cl)c1` (stereo not given), the result was inactive.

As for `COc1nn(CSP(=S)(OC)OC)c(=O)s1`, the AC50 was 20 µM (active).

Take `ClC1C(Cl)C(Cl)C(Cl)C(Cl)C1Cl` (stereo not given): the outcome was inactive and the AC50 is 32.2 µM (active).

Take `O=S(=O)(O)C(F)(F)C(F)(F)C(F)(F)C(F)(F)C(F)(F)C(F)(F)C(F)(F)C(F)(F)F`: the outcome was inactive and the AC50 is 21.7 µM (active) [middle of 7 runs].

`N#CN`: the result was inactive.

For the compound `CC1(C)C(C=C(Cl)Cl)C1C(=O)OC(C#N)c1ccc(F)c(Oc2ccccc2)c1` (stereo not given), the outcome was inactive.

In the case of `O=C(Nc1ccccc1)Nc1cnns1`, the result was inactive.

As for `CNC(=O)/C=C(\C)OP(=O)(OC)OC`, the result was inactive.

Turning to `CCCN(CCC)c1c([N+](=O)[O-])cc(C(F)(F)F)cc1[N+](=O)[O-]`, the AC50 was 15.2 µM (active).

Consider `CCC(C)Nc1c([N+](=O)[O-])cc(C(C)(C)C)cc1[N+](=O)[O-]` (stereo not given), for which the AC50 is 15.3 µM (active).

In the case of `CCC(C)(NC(=O)c1cc(Cl)c(C)c(Cl)c1)C(=O)CCl` (stereo not given), the AC50 was 5.56 µM (active).

On to `OCCOc1ccccc1`, for which the result was inactive.

As to `CCOc1nc(NC)nc(NC(=O)NS(=O)(=O)c2ccccc2C(=O)OC)n1`, the AC50 is 26.5 µM (active).

Turning to `O=C(O)COc1ccc(Cl)cc1Cl`, the result was inactive.

`COP(=S)(OC)Oc1ccc([N+](=O)[O-])cc1`: the AC50 is 20.3 µM (active).

In the case of `CCCN(CCOc1c(Cl)cc(Cl)cc1Cl)C(=O)n1ccnc1`, the AC50 was 30.7 µM (active).

Turning to `CNC(=O)Oc1cccc(N=CN(C)C)c1`, the AC50 is 15.2 µM (active).

As to `CCOC1Oc2ccc(OS(C)(=O)=O)cc2C1(C)C` (stereo not given), the result was inactive.

On to `CC(C)N(C(=O)COc1nnc(C(F)(F)F)s1)c1ccc(F)cc1`, for which the AC50 was 22.9 µM (active).

With `[2H]C1([2H])[n+]2ccccc2-c2cccc[n+]2C1([2H])[2H]`, the AC50 was 5.27 µM (active).

As for `O=C1c2ccccc2C(=O)N1SC(Cl)(Cl)Cl`, the AC50 is 20 µM (active).

Turning to `CCc1ccc(C(=O)NN(C(=O)c2cc(C)cc(C)c2)C(C)(C)C)cc1`, the result was inactive.

Regarding `O=C(O)CCCOc1ccc(Cl)cc1Cl`, the outcome was inactive.

As for `COC(=O)c1ccccc1S(=O)(=O)NC(=O)Nc1nc(C)nc(OC)n1`, the outcome was inactive.

On to `Oc1cc(Cl)ccc1Oc1ccc(Cl)cc1Cl`, for which the AC50 was 15.4 µM (active) [middle of 4 runs].

Regarding `CC(C)(C)C(O)C(Oc1ccc(Cl)cc1)n1cncn1` (stereo not given), the outcome was inactive.

Regarding `Clc1ccccc1-c1nnc(-c2ccccc2Cl)nn1`, the AC50 is 14.5 µM (active).

Regarding `COc1cc(OC)nc(NC(=O)NS(=O)(=O)c2cc(NC=O)ccc2C(=O)N(C)C)n1`, the result was inactive.

`O=[N+]([O-])/N=C1\NCCN1Cc1ccc(Cl)nc1`: the outcome was inactive.

Turning to `O=C(O)C(F)(F)C(F)(F)C(F)(F)C(F)(F)C(F)(F)C(F)(F)C(F)(F)F`, the outcome was inactive.

As for `CNC(=O)Oc1ccccc1OC(C)C`, the outcome was inactive.
